Sampled rows, rich in hits. Any-hit rate of the full collection: about 1.1%.
GALK inh – qHTS Assay for Inhibitors of Human Galactokinase (GALK). P51570. Purified GALK, Kinase-Glo residual ATP luminescence. Potency, µM (series often up to 57.5 µM), inactives show at the highest dose activity change, negative = inhibition, actives largely listed as inhibitors. 270,000 compounds, 0.007% hits. AID 1868, 2009; further: potency means the concentration at half of the fitted maximal effect
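Compounds were pin-transferred into ATP buffer (35 uM final), then GALK plus galactose (5 nM, 100 uM final) was added. After 1 h at room temperature, Kinase-Glo Plus was added and luminescence read after 10 min.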
a7 integrin act – qHTS for Activators of Integrin-Mediated Alleviation for Muscular Dystrophy; AID 624291, 2012; alpha7betagal myoblasts, beta-gal FDG fluorescence, 48 h; Potency, µM (top dose mostly 38.3 µM), for inactives: top-dose activation, usual class: activators; 350,000 compounds, 0.064% hits;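 further: potency means the concentration at half of the fitted maximal effect; 100% = response of the positive control SU9516; nearly all actives have a fitted effect of over 60% in size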
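alpha7betagal+/- myoblasts (passage 13, 250/well) treated 48 h at 37C with compounds at 1:260 dilution of DMSO stock. Lysed, then beta-galactosidase activity read as FDG fluorescence (ex 480/em 540) after 30 min, with pre-read for autofluorescence.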
rTrxR1 inhibitor – qHTS Assay for Inhibitors of Mammalian Selenoprotein Thioredoxin Reductase 1 (TrxR1): qHTS; Potency, µM (top dose mostly 114 µM), without a hit: at the highest dose activity change, negative = inhibition, most hits filed as inhibitors; AID 588453, 2011; recombinant rTrxR1, NADPH fluorescence consumption, selenite substrate; Thioredoxin reductase 1, cytoplasmic (Rattus norvegicus), O89049; 390,000 compounds, 1% hits; further: potency means the concentration at half of the fitted maximal effect; nearly all actives have a fitted effect of over 65% in size
Target sequence (O89049 whole entry, looked up): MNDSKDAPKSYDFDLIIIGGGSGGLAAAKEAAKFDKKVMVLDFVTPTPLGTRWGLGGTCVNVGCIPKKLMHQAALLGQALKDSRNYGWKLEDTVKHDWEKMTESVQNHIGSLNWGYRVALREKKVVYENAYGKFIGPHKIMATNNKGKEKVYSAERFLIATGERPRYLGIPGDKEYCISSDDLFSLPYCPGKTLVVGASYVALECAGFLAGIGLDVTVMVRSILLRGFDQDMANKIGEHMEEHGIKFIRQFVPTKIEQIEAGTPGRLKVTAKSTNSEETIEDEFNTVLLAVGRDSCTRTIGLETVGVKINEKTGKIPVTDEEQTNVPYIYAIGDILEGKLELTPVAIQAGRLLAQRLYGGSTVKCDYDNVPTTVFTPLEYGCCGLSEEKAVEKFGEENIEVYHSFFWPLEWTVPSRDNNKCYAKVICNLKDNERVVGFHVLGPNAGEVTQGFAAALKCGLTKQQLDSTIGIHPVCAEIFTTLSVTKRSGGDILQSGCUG
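Rat TrxR1 (90 nM in the dispensed reagent) was pre-reduced with 400 uM NADPH for 5 min at room temperature, then incubated with compound for 15 min. After 400 uM selenite was added, NADPH fluorescence (Ex 340/Em 450 nm) was followed for 8 min.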
PI4K2A inh – qHTS for small molecular inhibitors of PI4K2A; 420,000 compounds, 0.13% hits; activity change, negative = inhibition, % at 76.9 µM; Phosphatidylinositol 4-kinase type 2-alpha (Homo sapiens), Q9BTU6; purified PI4K2A, ADP-Glo luminescence, 1 h; stronger effect = lower value; AID 1346378, 2018; in the data active means activity change below about -50%; inconclusive means mostly about -30% to -49%;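 further: -100% = wells without enzyme as full effect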
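Compounds are screened against recombinant PI4K2A using PI as substrate and ATP, the latter dispensed at 300 microM. Reactions run one hour at ambient temperature before ADP-Glo detection; full inhibition defined by wells lacking enzyme.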
LDHA inh – qHTS assay for inhibitors of human lactate dehydrogenase. 480,000 compounds, 0.15% hits. L-lactate dehydrogenase A chain (Homo sapiens), P00338. AID 1347041, 2019. purified LDHA, NADH/diaphorase-resazurin fluorescence; stronger effect = lower value. activity change, % (values are at about 110 or 230 µM); in the data active means activity change below about -30%; inconclusive means mostly about -25% to -30%;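 further: plate controls were DMSO wells for no effect and wells without enzyme for full effect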
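Resorufin fluorescence (ex540/em590), read at 0 and 20 min after diaphorase/resazurin addition, reports the NADH left after a 5 min room-temperature reaction of 2 nM human LDH5 with 0.06 mM NADH and 0.2 mM pyruvate.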
TrxR1 substrate – qHTS Assay for Substrates of Mammalian Selenoprotein Thioredoxin Reductase 1 (TrxR1): qHTS | Thioredoxin reductase 1, cytoplasmic (Rattus norvegicus), O89049 | purified TrxR1 substrate turnover, NADPH consumption readout | Potency, µM (series often up to 114 µM), inactives show at the highest dose activity change, negative = substrate turnover | 390,000 compounds, 0.01% hits | AID 588456, 2011; further: potency means the concentration at half of the fitted maximal effect; nearly all actives have a fitted effect of over 50% in size
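Rat TrxR1, dispensed at 90 nM, was prereduced with 400 uM NADPH (final) for 5 min at ~22 deg C, then incubated with compound 15 min before 400 uM selenite. A first-read NADPH fluorescence drop versus no-compound background flagged substrates.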
* hit, by the source's call; ? = inconclusive; nt = no result given; ! = a repeat was not active; [ ] = remark or other dose. Unless noted, the call rests on the fitted dose curve; in most records, active means well fitted curve in the direction sought with a large enough effect; inconclusive means small, poorly fitted or top-dose-only effect, or another doubt; inactive means no such curve, though single readings can be large; an effect the other way counts as inactive or inconclusive. Unless noted, on the % scale 0 is the no-effect control and ±100 the full control effect.

SMILES	GALK inh	a7 integrin act	rTrxR1 inhibitor	PI4K2A inh	LDHA inh	TrxR1 substrate
CSc1nc(O)c(C(c2cccc([N+](=O)[O-])c2)c2c(O)nc(SC)[nH]c2=O)c(=O)[nH]1	-3%	?	45µM*	-10	-1	-14%
COc1cc(C=C(C(C)=O)C(C)=O)ccc1O	-3%	-55%	?	-11	11	-20%
O=C(CSc1ncnc2cc(-c3ccc(F)cc3)sc12)NC1CCCC1	nt	nt	nt	nt	-4	nt
O=c1cc(CO)oc(C(Nc2ccccn2)c2ccc(C(F)(F)F)cc2)c1O (stereo unspecified)	2%	-12%	-18%	-2	-3	-9%
CC(=O)c1ccc(NCCC(=O)c2ccccc2)cc1	3%	18%	50µM*	-2	-3	-9%
Fc1ccc(-c2nc(COc3ccc(Br)cc3)co2)cc1	nt	nt	nt	nt	2	nt
Nc1ccc(C(=O)O)c(O)c1	-1%	nt	6%	1	0	4%
COc1ccc(C(C)=O)cc1COC(=O)c1ccc(C)c(S(=O)(=O)N2CCOCC2)c1	nt	20%	35µM*	-2	-3	-2%
Cc1ccc(-c2cnc(CCC(=O)N(C)C(C)c3ccc(S(N)(=O)=O)cc3)o2)cc1 (stereo unspecified)	nt	nt	nt	nt	-2	nt
CCCOc1ccc(NC(=O)COc2ccc(C)c(C)c2)c2cccnc12	nt	nt	nt	nt	-12	nt
CCOc1ccc(CCNC(=O)CS(=O)Cc2nc(-c3ccc(C)cc3)oc2C)cc1 (stereo unspecified)	1%	-16%	-8%[57.1 µM]	-6	-1	-10%[57.1 µM]
Cc1ccsc1C(=O)OCC(=O)N1c2ccccc2NC(=O)C1(C)C	nt	nt	nt	nt	-4	nt
Cc1ccc(S(=O)(=O)N2CCN(C(=O)CCn3ccc4ccccc43)CC2)cc1	nt	nt	nt	nt	-1	nt
COc1cccc(C2CCCN2Cc2cc(=O)oc3cc(OC)ccc23)c1 (stereo unspecified)	nt	nt	nt	nt	8	nt
O=C(c1cccs1)N1C[C@@H](n2cc(C3CC3)nn2)[C@H](O)C[C@@H]1c1ccccc1	nt	-2%	nt	0	-37*	nt
CCN1CCN(C(=O)c2ccc(-c3nc4ccccc4s3)s2)CC1	-1%	14%	36%[0.0914 µM]	-8	-4	15%
CS(=O)(=O)c1ccc(C(=O)Nc2nc(-c3ccco3)c(-c3ccco3)s2)cc1	nt	-30%	14µM*	?	6	-20%
CC1(C)CC(=O)C(C(C2=C(O)CC(C)(C)CC2=O)c2cccs2)C(=O)C1 (stereo unspecified)	0%	24%	6.3µM*	-16	-7	0%
O=C(O)/C=C/C(=O)c1c(-c2ccccc2)[nH]c2ccccc12	-2%	13%	45µM*	?	-12	-7%
O=C(Nc1ccc(Cl)cc1)C(=O)Nc1cccc(S(=O)(=O)NC2=NCCC2)c1	nt	nt	nt	nt	8	nt
COc1cc(/C=C(/C(=O)c2cccs2)c2nc3ccccc3[nH]2)ccc1O	-2%	-60%	14µM*	-11	15	-11%[57.1 µM]
O=C(/C=C/c1ccsc1)c1ccccc1	nt	nt	nt	nt	18	nt
N#Cc1nc(COc2ccccc2Cl)oc1NCc1cccnc1	4%	-13%[7.66 µM]	35µM*	1	2	2%
Clc1nc(CN2CCCCC2)nc2sc3c(c12)CCCC3	3%	-28%	4µM*	-2	-3	11%
Cn1nc(-c2ccc(Cl)cc2)nc2c(=O)n(C)c(=O)nc1-2	1.1µM*	nt	?	nt	25	18µM*
SMILES	GALK inh	a7 integrin act	rTrxR1 inhibitor	PI4K2A inh	LDHA inh	TrxR1 substrate
COc1ccccc1CCNC(=O)c1sc(NC(C)C)nc1C	nt	nt	nt	nt	-3	nt
CC1(C)CC(=O)C2=C(C1)NC(Nc1nc3ccccc3o1)=NC2c1cccc(Cl)c1 (stereo unspecified)	nt	nt	nt	nt	-30*	nt
Cc1ccc(-c2nc3n(n2)Cc2ccccc2-3)cc1	6%	-24%	-11%	?	-3	-11%
COc1ccc(C(=O)OCc2cc(=O)oc3c(C)c(C)ccc23)cc1S(=O)(=O)N1CCOCC1	nt	4%	nt	-1	-12	nt
COc1ccccc1N(C(=O)CCl)c1cn(C(C)=O)c2ccccc12	4%	-4%	4µM*	17	0	-9%
Cc1ccccc1CS(=O)(=O)c1nnc([C@H](CC(C)C)NC(=O)OC(C)(C)C)o1	1%	-65%	4µM*	52	8	9%
Fc1ccc(N2CCN(Cc3csc4c3CCCC4)CC2)cc1	nt	nt	nt	nt	4	nt
O=C(COc1ccc2c(=O)c(-c3ccc(Cl)cc3)coc2c1)Nc1ccccc1	nt	nt	nt	nt	0	nt
O=C(COCc1nc2ccccc2c(=O)[nH]1)Nc1nc(-c2ccc3c(c2)CCC3)cs1	nt	nt	nt	nt	-31*	nt
Brc1cccc[n+]1C/C=C/C[n+]1ccccc1Br	nt	nt	?	nt	0	7%
CCOC(=O)/C=C/C(=O)OCC(=O)Nc1cccc(Br)c1	-2%	10%	?	3	-8	19%[57.1 µM]
CNc1nnc(Sc2ccc(S(=O)(=O)NC(C)C)cc2[N+](=O)[O-])s1	nt	nt	nt	nt	4	nt
COC(=O)c1cccc(Cn2c(Cl)c(/C=N/NC(=O)c3ccco3)sc2=O)c1	7%	-14%	40µM*	-2	-9	-16%
COc1cccc(C(Nc2ccccn2)c2oc(CO)cc(=O)c2O)c1 (stereo unspecified)	-2%	0%	71µM*	-6	6	-2%
Cc1ccc(S(=O)(=O)c2nc(C(C)(C)C)oc2N2CCOCC2)cc1	1%	1%	0.56µM*	2	-24	11%[57.1 µM]
CC(C)N(CC(=O)Nc1ccc(Cl)cc1C(F)(F)F)C(=O)CCl	7%	-59%	16µM*	7	1	3%
CC(C)(C)OC1NS(=O)(=O)OCC1NCOC(Cl)(Cl)Cl (stereo unspecified)	nt	8%	1.8µM*	-7	0	5%
O=C1C2C(C(=O)N1/N=C/c1ccc(N3CCCCC3)o1)C1C=CC2C12CC2 (stereo unspecified)	-2%	-3%	25µM*	4	-1	-3%
O=C(O)/C=C/C(=O)Nc1ccc(N2CCOCC2)nc1N1CCOCC1	-1%	?	16µM*	-10	26	-4%
